Assay results as given in the supplement of paper PMC7261846.
± gives the uncertainty stated by the source.

Tested on: Candida albicans SNY425 biofilm
Experiment: biofilm OD600 with compound plus antifungal (OD600 (absorbance)); higher = more biofilm remaining
[1] = assay detail: disruption of 24-h mature biofilm (compound + antifungal for a second 24 h)
[2] = assay detail: sustained inhibition (compound + antifungal during 90-min adherence and 24-h growth)

| Compound | biofilm OD600 [1] | biofilm OD600 [2] |
| --- | --- | --- |
| CCC(C)[C@H](NS(=O)(=O)c1cccc2ccccc12)C(=O)N[C@H](C=O)Cc1c[nH]c2ccccc12 (some centres not stated) + OC(Cn1cncn1)(Cn1cncn1)c1ccc(F)cc1F [fluconazole] (first compound 12.5 µM) | 0.249 ± 0.0046 | 0.14 ± 0.0069 |
| CCOC(=O)[C@H](CCc1ccccc1)N[C@@H](C)C(=O)N1CCC[C@H]1C(=O)O [Enalapril] + C[C@@H]1[C@H](O)[C@@H](C)/C=C/C=C/C=C/C=C/C=C/C=C/C=C/[C@H](O[C@@H]2O[C@H](C)[C@@H](O)[C@H](N)[C@@H]2O)C[C@@H]2O[C@](O)(C[C@@H](O)C[C@@H](O)[C@H](O)CC[C@@H](O)C[C@@H](O)CC(=O)O[C@H]1C)C[C@H](O)[C@H]2C(=O)O [amphotericin B] (first compound 12.5 µM) | 0.279 ± 0.0057 | 0.197 ± 0.023 |
| C[C@H](CS)C(=O)N1CCC[C@H]1C(=O)O [Captopril] + OC(Cn1cncn1)(Cn1cncn1)c1ccc(F)cc1F [fluconazole] (first compound 12.5 µM) | 0.281 ± 0.0069 | 0.167 ± 0.01 |
| CC(C)CC(=O)N[C@H](C(=O)N[C@H](C(=O)N[C@@H](CC(C)C)[C@@H](O)CC(=O)N[C@@H](C)C(=O)N[C@@H](CC(C)C)[C@@H](O)CC(=O)O)C(C)C)C(C)C [Pepstatin A] + C[C@@H]1[C@H](O)[C@@H](C)/C=C/C=C/C=C/C=C/C=C/C=C/C=C/[C@H](O[C@@H]2O[C@H](C)[C@@H](O)[C@H](N)[C@@H]2O)C[C@@H]2O[C@](O)(C[C@@H](O)C[C@@H](O)[C@H](O)CC[C@@H](O)C[C@@H](O)CC(=O)O[C@H]1C)C[C@H](O)[C@H]2C(=O)O [amphotericin B] (first compound 12.5 µM) | 0.272 ± 0.0097 | 0.199 ± 0.011 |
| CC(C)c1nc(CN(C)C(=O)N[C@H](C(=O)N[C@@H](Cc2ccccc2)C[C@H](O)[C@H](Cc2ccccc2)NC(=O)OCc2cncs2)C(C)C)cs1 [ritonavir] + CC[C@H](C)C[C@H](C)CCCCCCCCC(=O)N[C@H]1C[C@@H](O)[C@@H](NCCN)NC(=O)[C@@H]2[C@@H](O)CCN2C(=O)[C@H]([C@H](O)CCN)NC(=O)[C@H]([C@H](O)[C@@H](O)c2ccc(O)cc2)NC(=O)[C@@H]2C[C@@H](O)CN2C(=O)[C@H]([C@@H](C)O)NC1=O [caspofungin] (first compound 12.5 µM) | 0.159 ± 0.0069 | 0.12 ± 0.009 |
| C[C@H](CS)C(=O)N1CCC[C@H]1C(=O)O [Captopril] + CC[C@H](C)C[C@H](C)CCCCCCCCC(=O)N[C@H]1C[C@@H](O)[C@@H](NCCN)NC(=O)[C@@H]2[C@@H](O)CCN2C(=O)[C@H]([C@H](O)CCN)NC(=O)[C@H]([C@H](O)[C@@H](O)c2ccc(O)cc2)NC(=O)[C@@H]2C[C@@H](O)CN2C(=O)[C@H]([C@@H](C)O)NC1=O [caspofungin] (first compound 12.5 µM) | 0.286 ± 0.011 | 0.198 ± 0.0082 |
| C[C@H](CS)C(=O)N1CCC[C@H]1C(=O)O [Captopril] + C[C@@H]1[C@H](O)[C@@H](C)/C=C/C=C/C=C/C=C/C=C/C=C/C=C/[C@H](O[C@@H]2O[C@H](C)[C@@H](O)[C@H](N)[C@@H]2O)C[C@@H]2O[C@](O)(C[C@@H](O)C[C@@H](O)[C@H](O)CC[C@@H](O)C[C@@H](O)CC(=O)O[C@H]1C)C[C@H](O)[C@H]2C(=O)O [amphotericin B] (first compound 12.5 µM) | 0.285 ± 0.011 | 0.214 ± 0.0071 |
| NCC1CCC(C(=O)N[C@@H](Cc2ccccc2)C(=O)Nc2ccc(CC(=O)O)cc2)CC1 (some centres not stated) + CC[C@H](C)C[C@H](C)CCCCCCCCC(=O)N[C@H]1C[C@@H](O)[C@@H](NCCN)NC(=O)[C@@H]2[C@@H](O)CCN2C(=O)[C@H]([C@H](O)CCN)NC(=O)[C@H]([C@H](O)[C@@H](O)c2ccc(O)cc2)NC(=O)[C@@H]2C[C@@H](O)CN2C(=O)[C@H]([C@@H](C)O)NC1=O [caspofungin] (first compound 12.5 µM) | 0.26 ± 0.0081 | 0.191 ± 0.024 |
| Cc1cccc(C)c1OCC(=O)N[C@@H](Cc1ccccc1)[C@@H](O)C[C@H](Cc1ccccc1)NC(=O)[C@H](C(C)C)N1CCCNC1=O [lopinavir] + OC(Cn1cncn1)(Cn1cncn1)c1ccc(F)cc1F [fluconazole] (first compound 12.5 µM) | 0.246 ± 0.01 | 0.141 ± 0.021 |
| CO[C@@H]1[C@H](OC(=O)/C=C/C=C/C=C/C=C/C(=O)O)CC[C@]2(CO2)[C@H]1[C@@]1(C)O[C@@H]1CC=C(C)C [Fumagillin] + OC(Cn1cncn1)(Cn1cncn1)c1ccc(F)cc1F [fluconazole] (first compound 12.5 µM) | 0.246 ± 0.013 | 0.117 ± 0.0056 |
| CCOC(=O)[C@H](CCc1ccccc1)N[C@@H](C)C(=O)N1CCC[C@H]1C(=O)O [Enalapril] + OC(Cn1cncn1)(Cn1cncn1)c1ccc(F)cc1F [fluconazole] (first compound 12.5 µM) | 0.258 ± 0.0055 | 0.157 ± 0.015 |
| CC(C)C[C@H](NC(=O)[C@H]1O[C@@H]1C(=O)O)C(=O)NCCCCN=C(N)N + CC[C@H](C)C[C@H](C)CCCCCCCCC(=O)N[C@H]1C[C@@H](O)[C@@H](NCCN)NC(=O)[C@@H]2[C@@H](O)CCN2C(=O)[C@H]([C@H](O)CCN)NC(=O)[C@H]([C@H](O)[C@@H](O)c2ccc(O)cc2)NC(=O)[C@@H]2C[C@@H](O)CN2C(=O)[C@H]([C@@H](C)O)NC1=O [caspofungin] (first compound 12.5 µM) | 0.261 ± 0.01 | 0.18 ± 0.008 |
| CCCCC[C@H](CC(=O)NO)C(=O)N[C@H](C(=O)N1CCC[C@H]1CO)C(C)C [Actinonin] + OC(Cn1cncn1)(Cn1cncn1)c1ccc(F)cc1F [fluconazole] (first compound 12.5 µM) | 0.267 ± 0.0099 | 0.145 ± 0.0085 |
| COC(=O)C[C@H](NC(=O)[C@H](C)NC(=O)[C@@H](NC(=O)OCc1ccccc1)C(C)C)C(=O)CF + OC(Cn1cncn1)(Cn1cncn1)c1ccc(F)cc1F [fluconazole] (first compound 12.5 µM) | 0.283 ± 0.0098 | 0.12 ± 0.0089 |
| CC(C)C[C@H](NP(=O)(O)O[C@@H]1O[C@@H](C)[C@H](O)[C@@H](O)[C@H]1O)C(=O)N[C@@H](Cc1c[nH]c2ccccc12)C(=O)O [Phosphoramidon] + C[C@@H]1[C@H](O)[C@@H](C)/C=C/C=C/C=C/C=C/C=C/C=C/C=C/[C@H](O[C@@H]2O[C@H](C)[C@@H](O)[C@H](N)[C@@H]2O)C[C@@H]2O[C@](O)(C[C@@H](O)C[C@@H](O)[C@H](O)CC[C@@H](O)C[C@@H](O)CC(=O)O[C@H]1C)C[C@H](O)[C@H]2C(=O)O [amphotericin B] (first compound 12.5 µM) | 0.28 ± 0.0089 | 0.211 ± 0.0094 |
| C[C@]1(Cn2ccnn2)[C@H](C(=O)O)N2C(=O)C[C@H]2S1(=O)=O [Tazobactam] + C[C@@H]1[C@H](O)[C@@H](C)/C=C/C=C/C=C/C=C/C=C/C=C/C=C/[C@H](O[C@@H]2O[C@H](C)[C@@H](O)[C@H](N)[C@@H]2O)C[C@@H]2O[C@](O)(C[C@@H](O)C[C@@H](O)[C@H](O)CC[C@@H](O)C[C@@H](O)CC(=O)O[C@H]1C)C[C@H](O)[C@H]2C(=O)O [amphotericin B] (first compound 12.5 µM) | 0.308 ± 0.008 | 0.193 ± 0.0071 |
| CC(C)C[C@H](NC(=O)N[C@H](C(=O)N[C@@H](CCC(N)=O)C(=O)N[C@@H](C)C=O)[C@@H]1CCNC(=N)N1)C(=O)O [Elastatinal] + CC[C@H](C)C[C@H](C)CCCCCCCCC(=O)N[C@H]1C[C@@H](O)[C@@H](NCCN)NC(=O)[C@@H]2[C@@H](O)CCN2C(=O)[C@H]([C@H](O)CCN)NC(=O)[C@H]([C@H](O)[C@@H](O)c2ccc(O)cc2)NC(=O)[C@@H]2C[C@@H](O)CN2C(=O)[C@H]([C@@H](C)O)NC1=O [caspofungin] (first compound 12.5 µM) | 0.263 ± 0.0069 | 0.189 ± 0.011 |
| CC(NC(=O)C(Cc1ccccc1)NC(=O)OCc1ccccc1)C(=O)CF (configuration not stated) + C[C@@H]1[C@H](O)[C@@H](C)/C=C/C=C/C=C/C=C/C=C/C=C/C=C/[C@H](O[C@@H]2O[C@H](C)[C@@H](O)[C@H](N)[C@@H]2O)C[C@@H]2O[C@](O)(C[C@@H](O)C[C@@H](O)[C@H](O)CC[C@@H](O)C[C@@H](O)CC(=O)O[C@H]1C)C[C@H](O)[C@H]2C(=O)O [amphotericin B] (first compound 12.5 µM) | 0.307 ± 0.0094 | 0.185 ± 0.005 |
| CCCC[C@@H](C=O)NC(=O)[C@H](CC(C)C)NC(=O)OCc1ccccc1 [Calpeptin] + OC(Cn1cncn1)(Cn1cncn1)c1ccc(F)cc1F [fluconazole] (first compound 12.5 µM) | 0.26 ± 0.0076 | 0.162 ± 0.01 |
| Cc1ccc(S(=O)(=O)N[C@@H](Cc2ccccc2)C(=O)CCl)cc1 + C[C@@H]1[C@H](O)[C@@H](C)/C=C/C=C/C=C/C=C/C=C/C=C/C=C/[C@H](O[C@@H]2O[C@H](C)[C@@H](O)[C@H](N)[C@@H]2O)C[C@@H]2O[C@](O)(C[C@@H](O)C[C@@H](O)[C@H](O)CC[C@@H](O)C[C@@H](O)CC(=O)O[C@H]1C)C[C@H](O)[C@H]2C(=O)O [amphotericin B] (first compound 4 µM) | 0.25 ± 0.011 | 0.158 ± 0.0081 |
| CCOC(=O)[C@H](CCc1ccccc1)N[C@@H](C)C(=O)N1CCC[C@H]1C(=O)O [Enalapril] + CC[C@H](C)C[C@H](C)CCCCCCCCC(=O)N[C@H]1C[C@@H](O)[C@@H](NCCN)NC(=O)[C@@H]2[C@@H](O)CCN2C(=O)[C@H]([C@H](O)CCN)NC(=O)[C@H]([C@H](O)[C@@H](O)c2ccc(O)cc2)NC(=O)[C@@H]2C[C@@H](O)CN2C(=O)[C@H]([C@@H](C)O)NC1=O [caspofungin] (first compound 12.5 µM) | 0.266 ± 0.012 | 0.207 ± 0.011 |
